Chronic BCR inh: inhibitors of chronic active B-cell receptor signaling; ABC-DLBCL IkBa-CBG/CBR reporter, luminescence ratio, 4 h; Potency, µM (top dose mostly 46.1 µM), most hits filed as inhibitors; 340,000 tested, 0.05% active; AID 493014; active = well fitted inhibition curve with a large enough effect in the signal ratio, with a control signal flat, not every such curve was filed as active; inconclusive = small, poorly fitted or top-dose-only effect, or effect the other way, or a change in a side signal; the % refers to the signal ratio
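TMD8 ABC-DLBCL cells carrying doxycycline-inducible green luciferase fused to IkappaBalpha plus unfused red luciferase were exposed to compounds (up to 46 uM) for 4 hrs at 37C. Activity came from the overlap-corrected green/red luminescence ratio.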
D1 agonist: agonists of human D1 dopamine receptor; P21728; HEK293 T-REx D1 cells, calcium flux, agonist mode; activation, % at 2 µM; 360,000 tested, 1% active; AID 504660; in the data active = activation above about 30%
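Tetracycline-induced HEK293 TREx D1 cells, force-coupled to calcium signalling, were dye-loaded with a no-wash calcium kit. Compound was pin-added after a 10 s baseline. Fluorescence was read kinetically at 1 cycle/s for 180 s, with calcium rises flagged as agonism.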
D1 potentiator: potentiators of human D1 dopamine receptor; 360,000 tested, 0.036% active; potentiation, % at 10 µM; P21728; HEK293 TREx D1 cells, calcium flux, dopamine EC20 potentiation; in the data active = potentiation above about 30%
DRD3 antagonist: antagonists of human D3 dopamine receptor; max response, negative = inhibition, %; P35462; D3R cells, DiscoveRx beta-arrestin luminescence, antagonist mode; active compounds read low; 360,000 tested, 2.5% active; AID 652054; in the data active = max response below about -50%; inconclusive = no clear call, values can overlap the other calls
Target sequence (P35462 whole entry, looked up): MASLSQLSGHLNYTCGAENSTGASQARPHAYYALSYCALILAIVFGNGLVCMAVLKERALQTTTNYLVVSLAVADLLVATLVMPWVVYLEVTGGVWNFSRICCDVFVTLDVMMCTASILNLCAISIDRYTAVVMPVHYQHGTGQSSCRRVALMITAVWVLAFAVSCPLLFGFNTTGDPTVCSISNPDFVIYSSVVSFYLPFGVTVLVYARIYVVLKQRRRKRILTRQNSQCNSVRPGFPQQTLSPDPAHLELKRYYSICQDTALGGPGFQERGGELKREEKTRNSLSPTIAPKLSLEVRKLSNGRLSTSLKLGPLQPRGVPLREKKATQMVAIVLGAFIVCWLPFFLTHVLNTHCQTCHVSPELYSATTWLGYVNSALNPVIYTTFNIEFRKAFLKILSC
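Cells expressing the human receptor were seeded at 1500 cells/well, incubated overnight at 37 degrees C in 5% CO2, then exposed to library compounds with dopamine controls for 90 minutes at 37 degrees C before luminescent detection.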
DRD3 agonist: agonists of human D3 dopamine receptor; P35462; D3R DiscoveRx beta-arrestin cells, luminescence, 90 min; max activation, %; 410,000 tested, 0.58% active; AID 652048; in the data active = max activation above about 30%
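Agonist-mode cell screen: cells plated at 1500/well and incubated overnight at 37 °C, then exposed to library compounds for 90 min at 37 °C. Detection reagent was added for 30–60 min at room temperature, and luminescence was read.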
D1 antag: antagonists of human D1 dopamine receptor; P21728; HEK293 TREx D1 cells, calcium flux, dopamine EC80; active compounds read low; activity change, negative = inhibition, % at 10 µM; 360,000 tested, 3.2% active; AID 504652; in the data active = activity change below about -30%
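Calcium flux readout: force-coupled, inducible Hek293 Trex D1 line, cells induced overnight at 30 C with tetracycline, dye-loaded 30–90 min at RT. Antagonism scored against EC80 dopamine challenge given 180 s after compound.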
A number is an active result; – = inactive; ? = inconclusive; · = not tested or not shown; ! = a repeat was not active. A selection: hits, their analogues and other compounds. The true share with any hit is near 6%.

SMILES | Chronic BCR inh | D1 agonist | D1 potentiator | DRD3 antagonist | DRD3 agonist | D1 antag
Cn1cnc2c1c(=O)[nH]c(=O)n2Cc1ccccc1 | – | – | – | – | – | –
C[C@H](NC(=O)c1nc[nH]c1C(=O)N1CCN(C(=O)OC(C)(C)C)CC1)C(=O)OCc1ccccc1 | – | – | – | – | – | –
COc1ccc(-c2nc(CS(=O)(=O)CC(=O)NC3CCC(C)CC3)c(C)o2)cc1 (stereo not given) | – | 31 | – | – | – | -33
COc1cccc(CN(C)C[C@H]2OCc3cnnn3CCCC(=O)N([C@@H](C)CO)C[C@@H]2C)c1 | · | · | · | – | – | ·
CCc1cccc(OCCCCNCCCOC)c1 | – | – | – | -79.3 | – | –
O=C(Oc1oc(-c2ccco2)nc1C=Nc1ccccc1)c1ccco1 | – | – | – | -50 | – | –
COc1ccc(OC)c(/C=C2\SC(=S)N(Cc3cccnc3)C2=O)c1 | – | 48 | – | – | – | –
CCOc1ccc(C2C(=O)N(C3CCCCCC3)CC(=O)N2Cc2ccccc2)cc1OC (stereo not given) | – | – | – | · | – | –
O=C(CNC(=O)c1ccccc1)N[C@H](C(=O)Nc1cc(C(F)(F)F)ccc1Cl)c1ccccc1 | · | – | – | · | · | –
CCOC(=O)c1c(CSc2ccc(CC)cc2)oc2ccc(O)c(CN(C)C)c12 | ? | 45 | – | -64 | – | –
COC(=O)c1ccc(CNC(=O)c2ccc(NS(=O)(=O)c3ccc4[nH]c(=O)[nH]c4c3)cc2)cc1 | ? | – | – | – | – | –
Cc1ccc2nc(/C(C#N)=C\c3ccc([N+](=O)[O-])o3)[nH]c2c1 | – | – | – | – | – | –
Nc1ccc(S(=O)(=O)Nc2nccs2)cc1N=Nc1ccccc1[N+](=O)[O-] | · | · | · | – | – | ·
CCCCNc1ncnc2c1nnn2C | ? | – | – | · | – | ·
CC(C)(C)n1nc2c(c1NC(=O)c1ccccc1)CS(=O)(=O)C2 | – | – | – | – | – | -41
Cc1ccc(/C=N/NC(=O)Cn2cnc3ccccc32)cc1 | – | – | – | – | – | -43
Cc1nn(S(=O)(=O)c2ccccc2)c(C)c1Sc1ccc([N+](=O)[O-])cc1 | – | – | – | -80 | – | -33
Clc1ccc(CN2CCC(CNc3ncnc4onc(-c5ccc(Cl)cc5)c34)CC2)cc1 | · | – | – | · | – | –
Cn1cnc(C(=O)N2CCN(c3ccccc3)CC2)c1C(=O)N1CCN(c2ccccc2)CC1 | – | – | – | ? | – | -39
COc1ccc(C(=O)O)cc1S(=O)(=O)N1CCN(c2ccccn2)CC1 | – | – | – | – | – | –
Cc1cccc(CNCc2ccccc2)c1 | – | – | – | – | – | –
COCc1cc(C)nc(SCC(=O)N2CCC(C)CC2)c1C#N | – | – | – | – | – | -56.8
COCCNCCCCOc1ccc(Br)cc1C | ? | – | – | – | – | –
O=C(Cc1ccccc1)NNc1ccc2ccccc2c1 | ? | – | – | – | – | -49.2
C=CCNc1nc(N)c(C(=C(C#N)C#N)c2ccc(Br)cc2)s1 | – | – | – | – | – | -32
SMILES | Chronic BCR inh | D1 agonist | D1 potentiator | DRD3 antagonist | DRD3 agonist | D1 antag
CC1CC(C)CN(C(=O)COC(=O)c2ccc3ccccc3n2)C1 (stereo not given) | – | – | – | – | – | -37
O=C(NC1CCCC1)c1cc(Nc2cccc(C(F)(F)F)c2)nc2ccccc12 | ? | – | – | · | – | –
OC(CCCN1CCCCC1)(c1ccccc1)c1ccc(C(F)(F)F)cc1 (stereo not given) | · | · | · | -99 | – | ·
N#Cc1nc(Nc2cccc(Br)c2)nc(NC2CCCC2)n1 | · | – | – | · | · | –
CC(C)(C)C(=O)/C=c1\[nH]c(=O)/c(=C\c2ccc(C#N)cc2)s1 | ? | – | – | – | – | -47
C[C@]12CCC(=O)C=C1CC[C@@H]1[C@@H]2[C@@H](O)C[C@@]2(C)[C@H]1CC[C@]2(O)C(=O)COC(=O)CCC(=O)O | ? | – | – | -61! | – | –
CC(C)(C)c1ccc(S(=O)(=O)NCCN2CCOCC2)cc1 | · | · | · | – | – | ·
CC(=O)c1cccc(NC(=O)Nc2csc3c2CCCC3)c1 | ? | – | – | – | – | –
CCCS(=O)(=O)NC(=O)C1(C)CCCN(C(=O)c2cccc(C)c2C)C1 (stereo not given) | · | · | · | – | – | ·
COc1cc(NC(=O)c2cccnc2)c(OC)cc1NC(=O)c1ccc(Br)cc1 | – | – | – | – | 120.9 | –
CN(C)Cc1cc(CCNC(=O)c2ccc(Cl)cc2)ccc1O | – | – | – | ? | – | -37.0
CCCCCOc1ccc(C(=O)NCC2(c3ccccc3)CCOCC2)cc1 | – | – | – | – | – | –
COC(=O)c1cccc(NC(=S)NCc2ccc(Cl)cc2)c1 | ? | 35 | – | – | – | –
COc1ccc(NC(=O)COC(=O)C2CCCCC2)c([N+](=O)[O-])c1 | – | – | – | – | – | –
COCCNC(=O)/C(C#N)=C/c1ccc(N2CCOCC2)o1 | – | – | – | – | – | –
CS(=O)(=O)c1nc(-c2ccccc2)cc(C(F)(F)F)n1 | ? | – | – | -120.0 | – | –
COc1cc(N)c(Cl)cc1NC(=O)c1ccccc1 | – | – | – | – | – | -55.0
COc1ccc(NC(=O)CSc2nc3ccc(OC)cc3[nH]2)cc1 | – | – | – | – | – | –
COC(=O)c1ccc2cn[nH]c2c1 | · | · | · | – | – | ·
O=C(Cn1ncc2c3ccccc3n(Cc3cccc(Cl)c3)c2c1=O)NC1CCCCCC1 | · | – | – | · | – | –
CCCc1c(C(=O)N/N=C(\C)c2ccccn2)nnn1-c1nonc1N | · | · | · | -85 | – | ·
CC[C@H]1OC(=O)C[C@@H](O)[C@H](C)[C@@H](O[C@@H]2O[C@H](C)[C@@H](O)[C@H](N(C)C)[C@H]2O)[C@@H](CCN2C[C@H](C)C[C@H](C)C2)C[C@@H](C)C(=O)/C=C/C(C)=C/[C@@H]1CO[C@@H]1O[C@H](C)[C@@H](O)[C@@H](OC)[C@H]1OC | · | · | · | · | – | ·
Cc1ccc(CNC(=O)CN(c2cccc([N+](=O)[O-])c2)S(C)(=O)=O)cc1 | – | – | – | – | – | -35.4
COc1ccc(OC)c(NC(=O)CN2C(=O)CC(C)Sc3ccccc32)c1 (stereo not given) | · | – | – | · | – | –
COc1cccc(OC)c1OCCNCCO | – | – | – | – | – | –
SMILES | Chronic BCR inh | D1 agonist | D1 potentiator | DRD3 antagonist | DRD3 agonist | D1 antag
O=C(NCCc1ccc(Cl)cc1)c1ccc(CSCc2ccccc2Cl)o1 | – | 31 | – | · | – | –
O=C(CCN1CCN(c2ccccc2F)CC1)Nc1ccccc1F | – | – | – | – | 32.1 | –
COc1ccc(NC(=O)c2ccc(NC(=O)CSc3nc(N)cc(=O)[nH]3)cc2)cc1 | – | – | – | – | – | -45
CCOc1ccc(C(=O)Nc2ccc(S(=O)(=O)N3CCCCC3c3cccnc3)cc2)cc1 (stereo not given) | · | – | – | · | – | –
CCOc1ccc(S(=O)(=O)N2CCN(Cc3ccccc3)CC2)cc1 | – | – | – | – | – | -39
CC1=C(C(=O)Nc2cccc(Cl)c2C)C2(CCCCCC2)OC1=O | · | – | – | · | – | –

High-throughput results (PubChem BioAssay)
